Screening results as filed in PubChem BioAssay.
The list is not random: actives were taken first. Their share in the collection is about 2%.
S1P2 antag: human S1P2 receptor antagonists, primary screen, cell-based. inhibition, % at 5 µM. cell-based S1P2 antagonist assay, inhibition at 5 uM. Sphingosine 1-phosphate receptor 2 (Homo sapiens), O95136. 0.21% of 97,000 active; in the data active = inhibition above about 45%;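 also: CRE beta-lactamase reporter cells expressing human S1P2 stimulated with S1P; 0% = agonist at EC80 alone and 100% = agonist plus reference antagonist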
S1P2 agonist: S1P2 receptor agonists, primary screen, cell-based | Sphingosine 1-phosphate receptor 2 (Homo sapiens), O95136 | S1P2-expressing cell line, agonist reporter read-out | activation, % at 4.5 µM | 0.46% of 97,000 active | AID 729, 2007; in the data active = activation above about 16%;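 also: 0% = vehicle low control and 100% = maximal reference agonist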
GALR2 blocker: GALR2 antagonists in receptor-expressing cells, primary screen; Galanin receptor type 2 (Homo sapiens), O43603; antagonist mode; inhibition, % at 4 µM; 0.39% of 140,000 active; AID 828, 2007; in the data active = inhibition above about 27%;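 also: cells stimulated with galanin 1-16 at roughly its EC80; 0% = agonist challenge control and 100% = basal control without agonist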
PLAP act: PLAP enzyme activators, biochemical, luminescence, HTS; Alkaline phosphatase, placental type (Homo sapiens), P05187; purified PLAP enzyme, luminescent substrate read-out; stronger effect = higher value; activation fold at 20 µM; 1.2% of 96,000 active; AID 696, 2007; in the data active = activation fold above about 2
Target sequence (P05187 whole entry, looked up): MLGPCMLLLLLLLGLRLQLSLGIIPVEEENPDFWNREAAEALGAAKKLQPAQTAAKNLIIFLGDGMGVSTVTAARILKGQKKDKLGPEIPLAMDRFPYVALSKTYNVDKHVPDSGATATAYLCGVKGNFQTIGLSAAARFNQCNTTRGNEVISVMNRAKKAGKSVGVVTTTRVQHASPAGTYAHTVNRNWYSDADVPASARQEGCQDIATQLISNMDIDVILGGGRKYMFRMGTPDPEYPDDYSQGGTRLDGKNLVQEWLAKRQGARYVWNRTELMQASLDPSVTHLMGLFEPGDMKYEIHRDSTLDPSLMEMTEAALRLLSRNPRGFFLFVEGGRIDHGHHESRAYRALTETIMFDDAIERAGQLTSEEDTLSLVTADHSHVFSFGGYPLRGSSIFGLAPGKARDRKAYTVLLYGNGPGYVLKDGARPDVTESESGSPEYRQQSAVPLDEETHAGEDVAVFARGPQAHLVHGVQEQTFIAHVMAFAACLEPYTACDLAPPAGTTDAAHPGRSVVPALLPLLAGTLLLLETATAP
GALR2 agonist: GALR2 receptor agonists, primary screen, cell-based; activation, % (no concentration beside the values); Galanin receptor type 2 (Homo sapiens), O43603; GALR2-expressing cells, agonist activation read-out; 0.48% of 140,000 active; AID 803, 2007; in the data active = activation above about 5%, passing the limit was not always enough;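 also: 0% = vehicle buffer wells and 100% = reference agonist at full effect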
Starred values were filed as active, the others as inactive; nt = no result given.

SMILES	S1P2 antag	S1P2 agonist	GALR2 blocker	PLAP act	GALR2 agonist
COc1ccc(C2=Nn3c(nnc3-c3ccco3)SC2)cc1OC	-40	40*	-12	0.9	-1
CCOc1cc(C2c3c(n[nH]c3C)C(=O)N2c2ccc(C)cc2)ccc1O (configuration not stated)	13	-4	-5	1.9	-3
Cc1ccc(OCc2ccc(C(=O)Nc3nc4ccccc4n3C)o2)c([N+](=O)[O-])c1	nt	nt	0	nt	-2
O=C(N/C(=C/c1ccco1)C(=O)N1CCCCC1)c1cccs1	-1	-6	-3	0.9	-3
Cc1ccc(CNC(=O)CCNC(=O)c2ccco2)cc1	-11	869*	-3	0.9	-2
O=C(CCN1C(=O)c2ccccc2C1=O)Nn1cnnc1	nt	nt	3	1	-1
O=C(CSc1nc2[nH]ncc2c(=O)[nH]1)NCc1ccccc1	nt	nt	8	nt	-1
Cn1c(-c2ccccc2)cnc1SCc1nc2ccccc2c(=O)[nH]1	26	-4	6	2.5*	-1
Clc1ccc(CN2CCC(c3nc4ccc(Cl)cc4[nH]3)CC2)cc1	36	-6	7	1.5	-1
COc1cccc(C(O)c2nc3ccccc3n2C(C)C)c1 (configuration not stated)	11	1	-6	2.4*	-2
Cn1c(C(=O)NCCCN2CCN(c3ccccc3F)CC2)cc2c(=O)n(C)c3ccccc3c21	9	-3	-13	2.3*	-2
CCCCN1C(=O)Cc2c1nc(N)c1c(N)nc(N(CCC)CCC)c(C#N)c21	1	0	1	1	1
COc1cc(-c2nnc(SC(C)C(=O)Nc3c(C)n(C)n(-c4ccccc4)c3=O)o2)cc(OC)c1OC (configuration not stated)	-51	0	-20	2*	-1
CCOc1cc(C(=O)N/N=C/C2CC=CCC2)cc(OCC)c1OCC (configuration not stated)	nt	nt	17	nt	0
CCOc1ccc(OCC)c(NC(=O)C2CCCN(S(=O)(=O)c3c(C)n[nH]c3C)C2)c1 (configuration not stated)	-5	-10	3	2*	-3
CCN(CC)C(=O)COc1ccc2oc(C)c(C(=O)OC(C)C)c2c1	-20	-3	-7	2.6*	2
COc1cc(-c2nnc3sc(C4CCCCC4)nn23)cc(OC)c1OC	-21	20*	-9	1.5	2
Cc1cc(C)n2nc(Cc3ccccc3)nc2n1	-11	2	-10	1	-1
Cn1c(N)c(C(=O)c2cc(-c3ccccn3)nc3ccccc23)c(=O)[nH]c1=O	-14	0	-4	2*	-1
COc1ccc(NS(=O)(=O)Cc2ccccc2Cl)cn1	20	-6	2	1.1	0
Cc1cc2nc(C3CCN(Cc4nnnn4Cc4ccccc4)CC3)[nH]c2cc1C	3	-9	7	2.4*	0
Cc1ccc(NC(=O)c2ccc(C(C)(C)C)cc2)cc1[N+](=O)[O-]	nt	nt	-1	nt	0
O=C(NNS(=O)(=O)c1ccc(Cl)cc1)c1ccc(S(=O)(=O)N2CCCCC2)cc1	nt	nt	5	nt	0
O=C(NCc1ccco1)c1ccccc1NS(=O)(=O)c1ccc(Cl)s1	-44	1	-10	2.1*	-1
Cc1cc(-n2c(=O)c(C#N)cc3c(=O)n4ccccc4nc32)no1	nt	nt	-37	1.5	31*
SMILES	S1P2 antag	S1P2 agonist	GALR2 blocker	PLAP act	GALR2 agonist
CC(C)n1c(N2CCN(CC(=O)NCc3cccs3)CC2)nc2ccccc21	3	-8	10	2*	-1
CCN(CC)S(=O)(=O)c1ccc(NC(=O)c2ccccc2N(C)S(C)(=O)=O)cc1	11	-4	4	2.1*	-2
COc1ccc(NC(=O)NCCCN2CCN(c3cc(C)ccc3C)CC2)cc1	nt	nt	-2	2*	-1
CCn1c(=O)cc(SCC(=O)Nc2cccc(SC)c2)c2ccccc21	-25	-3	-12	0.9	2
Cc1c(/C=N/NC(=O)c2cc(=O)[nH]c(=O)[nH]2)c2ccccn2c1C(=O)c1ccccc1	-24	-4	-14	2.2*	-1
CCN1CCN(C(=S)NC(C)c2ccccc2)CC1 (configuration not stated)	nt	nt	18	nt	-1
COCCNC(=O)CSc1nc2cc(OC)c(OC)cc2c(=O)n1Cc1ccco1	-11	1	-6	1.1	0
COc1ccc(NC(=S)NNC(=O)OC(C)(C)C)cc1OC	-6	-3	-1	2.5*	-2
N/C(=N\c1nc(CSc2ccc(Cl)cc2)cc(=O)[nH]1)Nc1cccc2ccccc12	11	-5	-11	1.5	-2
COCCn1c(C)cc(C(=O)COC(=O)CCc2ccc(S(=O)(=O)N3CCOCC3)cc2)c1C	18	-2	-10	1.5	-1
O=C(CCNC(=O)c1ccccc1Cl)Nc1ccc(Cl)c(C(F)(F)F)c1	nt	nt	-1	nt	0
CC(C)c1cc(=O)oc2c3c4c(cc12)CCCN4CCC3	nt	nt	-2	2*	1
COc1cc2nc(SCc3ccc(C(F)(F)F)cc3)n(Cc3cccs3)c(=N)c2cc1OC	10	16*	2	1.2	-2
O=C(NCC1CCCO1)C1CC(=O)N(C2CCCC2)C1 (configuration not stated)	-4	-2	6	0.9	-1
NC(=O)C1CCN(Cc2nc3ccccc3c(=O)[nH]2)CC1	-6	0	18	1	-1
C=CCSc1nc2ccccc2n1C(=O)/C=C/c1cc(OC)c(OC)c(OC)c1	54*	-6	7	1	1
COc1ccc(N/C(N)=N/c2nc(CSc3ccc(Cl)cc3)cc(=O)[nH]2)cc1	13	-6	12	2*	-2
O=C(NC(=S)Nc1ccc(S(=O)(=O)Nc2nccs2)cc1)c1cccc(F)c1	nt	nt	-9	nt	0
O=C(c1cc(C2CC2)nc2ccc(Br)cc12)N1N=C(C(F)F)CC1(O)C(F)F (configuration not stated)	-9	-4	5	nt	-2
O=C(NC1CC2CCCC(C1)N2Cc1ccco1)NC12CC3CC(CC(C3)C1)C2 (configuration not stated)	19	-4	7	2.2*	-2
COc1ccc2nc(NC(=O)C(NS(=O)(=O)c3cccs3)C(C)C)sc2c1 (configuration not stated)	-14	-1	-17	2.2*	-1
Cc1ccc(CCSc2ccc(C(C)C)cc2)cn1	nt	nt	-9	nt	-1
CCNC(=S)NNC(=O)c1cc(C2CC2)nc2ccccc12	0	-10	-4	2.1*	-4
Cc1c(/C=N/NC(=O)c2ccc(O)cc2)c2ccccn2c1C(=O)c1ccc(F)cc1	nt	nt	4	nt	-1
O=C1C2C3CCCC3=C3CCCC3C2C(=O)N1c1ccccc1 (configuration not stated)	4	-12	1	0.9	-1
